# Results published in PMC7862700, “An all-to-all approach to the identification of sequence-specific readers for epigenetic DNA modifications on cytosine”.
# Assays:
# Test in all cases: DAPPL (digital affinity profiling via proximity ligation, sequencing); 10 mM Tris-HCl pH 7.5, 50 mM NaCl, 1 mM DTT, 4% glycerol, room temperature, 30 min; GST-TFs on glutathione beads, 16-mer random dsDNA library, 0.1% formaldehyde crosslink after washing; high values mean tight binding
# FEV = target: T1, FEV (Homo sapiens, UniProt Q99581 1-238); conditions: protein: recombinant; tags: N-terminal GST; dsDNA, one strand shown
# T1 sequence: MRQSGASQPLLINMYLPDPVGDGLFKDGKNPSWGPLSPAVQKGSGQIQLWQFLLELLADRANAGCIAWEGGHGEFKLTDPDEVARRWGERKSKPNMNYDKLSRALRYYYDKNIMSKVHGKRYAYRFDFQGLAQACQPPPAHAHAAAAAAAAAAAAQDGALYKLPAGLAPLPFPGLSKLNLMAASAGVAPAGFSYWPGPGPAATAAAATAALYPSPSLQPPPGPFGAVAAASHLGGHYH
# Procedure, shortened: (§1)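 GST fusions of human transcription factors were expressed in yeast and captured with glutathione beads. Once given DNA barcodes and pooled alongside a tag-only sample, they were incubated for 30 min at room temperature with 200 nmole of a random double-stranded 16-mer DNA library in Tris/NaCl/DTT/glycerol buffer, then washed, crosslinked (0.1% formaldehyde), proximity-ligated, PCR-amplified and sequenced on an Illumina NextSeq500. The binding signal of each hexamer is its read frequency for a factor divided by its frequency for the tag-only sample.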
# ETV5 = ETV5 (Homo sapiens, UniProt P41161 1-510); conditions: protein: recombinant; tags: N-terminal GST; dsDNA, one strand shown
# Procedure, shortened: as §1
# HSF1 = HSF1 (Homo sapiens, UniProt Q00613 1-529); conditions: protein: recombinant; tags: N-terminal GST; chain copies: 3; dsDNA, one strand shown
# Procedure, shortened: as §1
# SPIC = target: T2, SPIC (Homo sapiens, UniProt Q8N5J4 1-248); conditions: protein: recombinant; tags: N-terminal GST; dsDNA, one strand shown
# T2 sequence: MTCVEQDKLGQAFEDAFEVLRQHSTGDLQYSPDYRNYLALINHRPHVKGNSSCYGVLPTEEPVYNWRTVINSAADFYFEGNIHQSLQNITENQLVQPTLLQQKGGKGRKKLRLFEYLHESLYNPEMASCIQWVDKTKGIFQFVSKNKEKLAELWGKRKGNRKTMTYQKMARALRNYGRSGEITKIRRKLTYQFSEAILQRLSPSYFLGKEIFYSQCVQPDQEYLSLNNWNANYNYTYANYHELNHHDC
# Procedure, shortened: as §1
# ELF4 = ELF4 (Homo sapiens, UniProt Q99607 1-663); conditions: protein: recombinant; tags: N-terminal GST; dsDNA, one strand shown
# Procedure, shortened: as §1
# ELK4 = target: T3, ELK4 (Homo sapiens, UniProt P28324-2 1-405); conditions: protein: recombinant; tags: N-terminal GST; dsDNA, one strand shown
# T3 sequence: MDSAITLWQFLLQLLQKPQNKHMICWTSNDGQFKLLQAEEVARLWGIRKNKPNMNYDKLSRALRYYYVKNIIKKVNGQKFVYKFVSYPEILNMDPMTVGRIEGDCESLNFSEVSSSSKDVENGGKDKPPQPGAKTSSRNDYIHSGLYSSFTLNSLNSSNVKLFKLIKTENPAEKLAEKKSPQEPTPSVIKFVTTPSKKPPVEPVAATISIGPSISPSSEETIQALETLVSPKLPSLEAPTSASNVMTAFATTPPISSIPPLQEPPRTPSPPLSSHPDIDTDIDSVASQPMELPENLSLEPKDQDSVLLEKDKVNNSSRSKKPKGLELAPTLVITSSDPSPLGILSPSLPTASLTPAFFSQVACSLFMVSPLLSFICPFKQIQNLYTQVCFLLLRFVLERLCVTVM
# Procedure, shortened: as §1
# ETV2 = target: T4, ETV2 (Homo sapiens, UniProt O00321 1-342); conditions: protein: recombinant; tags: N-terminal GST; dsDNA, one strand shown
# T4 sequence: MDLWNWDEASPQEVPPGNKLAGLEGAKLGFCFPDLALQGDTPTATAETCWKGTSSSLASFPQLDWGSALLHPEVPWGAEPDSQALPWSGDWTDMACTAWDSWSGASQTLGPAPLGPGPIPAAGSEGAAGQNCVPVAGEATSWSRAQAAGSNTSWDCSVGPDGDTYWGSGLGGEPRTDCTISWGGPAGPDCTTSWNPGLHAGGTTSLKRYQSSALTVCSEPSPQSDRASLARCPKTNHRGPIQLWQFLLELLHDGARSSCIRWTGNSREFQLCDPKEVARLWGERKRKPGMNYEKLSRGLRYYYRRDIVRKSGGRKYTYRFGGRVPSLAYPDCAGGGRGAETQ
# Procedure, shortened: as §1
# ELF3 = target: T5, ELF3 (Homo sapiens, UniProt P78545 1-371); conditions: protein: recombinant; tags: N-terminal GST; dsDNA, one strand shown
# T5 sequence: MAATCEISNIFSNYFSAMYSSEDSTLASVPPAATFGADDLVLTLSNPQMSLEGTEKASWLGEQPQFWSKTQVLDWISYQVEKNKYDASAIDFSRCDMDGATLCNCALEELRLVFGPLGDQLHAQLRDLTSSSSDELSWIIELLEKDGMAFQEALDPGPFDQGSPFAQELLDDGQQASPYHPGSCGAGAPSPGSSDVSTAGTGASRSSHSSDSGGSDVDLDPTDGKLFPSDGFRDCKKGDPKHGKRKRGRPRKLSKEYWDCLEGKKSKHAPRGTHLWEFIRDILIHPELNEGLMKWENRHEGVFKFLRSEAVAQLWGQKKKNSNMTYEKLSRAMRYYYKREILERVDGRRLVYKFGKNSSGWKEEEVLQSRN
# Procedure, shortened: as §1
# CRX = CRX (Homo sapiens, UniProt O43186 1-299); conditions: protein: recombinant; tags: N-terminal GST; dsDNA, one strand shown
# Procedure, shortened: as §1
# ETV1 = ETV1 (Homo sapiens, UniProt P50549 1-477); conditions: protein: recombinant; tags: N-terminal GST; dsDNA, one strand shown
# Procedure, shortened: as §1
# ERF = target: T6, ERF (Homo sapiens, UniProt P50548 1-548); conditions: protein: recombinant; tags: N-terminal GST; dsDNA, one strand shown
# T6 sequence: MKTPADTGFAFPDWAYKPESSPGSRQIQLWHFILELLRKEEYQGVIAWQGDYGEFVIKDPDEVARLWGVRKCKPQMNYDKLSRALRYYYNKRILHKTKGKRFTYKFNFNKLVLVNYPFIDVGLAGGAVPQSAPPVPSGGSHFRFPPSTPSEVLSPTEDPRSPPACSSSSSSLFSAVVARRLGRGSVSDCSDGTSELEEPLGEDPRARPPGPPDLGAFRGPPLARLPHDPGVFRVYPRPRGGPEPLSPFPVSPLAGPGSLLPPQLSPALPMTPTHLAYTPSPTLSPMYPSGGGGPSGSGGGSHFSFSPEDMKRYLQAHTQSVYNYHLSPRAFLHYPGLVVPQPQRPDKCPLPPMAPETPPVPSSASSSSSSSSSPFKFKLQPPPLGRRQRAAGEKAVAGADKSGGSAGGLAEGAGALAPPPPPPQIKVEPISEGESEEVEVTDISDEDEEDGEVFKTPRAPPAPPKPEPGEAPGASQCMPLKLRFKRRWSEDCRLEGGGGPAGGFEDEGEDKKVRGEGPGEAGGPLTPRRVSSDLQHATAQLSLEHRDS
# Procedure, shortened: as §1
# ETV3L = target: T7, ETV3L (Homo sapiens, UniProt Q6ZN32 1-361); conditions: protein: recombinant; tags: N-terminal GST; dsDNA, one strand shown
# T7 sequence: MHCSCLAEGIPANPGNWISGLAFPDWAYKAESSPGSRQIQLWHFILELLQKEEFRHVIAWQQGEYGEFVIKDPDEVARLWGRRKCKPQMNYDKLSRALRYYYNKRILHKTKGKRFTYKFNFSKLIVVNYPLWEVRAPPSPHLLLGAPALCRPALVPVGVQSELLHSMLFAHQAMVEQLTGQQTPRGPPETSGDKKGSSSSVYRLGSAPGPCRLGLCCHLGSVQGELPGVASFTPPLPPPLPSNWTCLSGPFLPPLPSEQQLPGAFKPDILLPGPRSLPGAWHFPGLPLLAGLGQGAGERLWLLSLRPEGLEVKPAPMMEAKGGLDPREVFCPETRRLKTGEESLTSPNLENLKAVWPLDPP
# Procedure, shortened: as §1
# ETS2 = target: T8, ETS2 (Homo sapiens, UniProt P15036 1-469); conditions: protein: recombinant; tags: N-terminal GST; dsDNA, one strand shown
# T8 sequence: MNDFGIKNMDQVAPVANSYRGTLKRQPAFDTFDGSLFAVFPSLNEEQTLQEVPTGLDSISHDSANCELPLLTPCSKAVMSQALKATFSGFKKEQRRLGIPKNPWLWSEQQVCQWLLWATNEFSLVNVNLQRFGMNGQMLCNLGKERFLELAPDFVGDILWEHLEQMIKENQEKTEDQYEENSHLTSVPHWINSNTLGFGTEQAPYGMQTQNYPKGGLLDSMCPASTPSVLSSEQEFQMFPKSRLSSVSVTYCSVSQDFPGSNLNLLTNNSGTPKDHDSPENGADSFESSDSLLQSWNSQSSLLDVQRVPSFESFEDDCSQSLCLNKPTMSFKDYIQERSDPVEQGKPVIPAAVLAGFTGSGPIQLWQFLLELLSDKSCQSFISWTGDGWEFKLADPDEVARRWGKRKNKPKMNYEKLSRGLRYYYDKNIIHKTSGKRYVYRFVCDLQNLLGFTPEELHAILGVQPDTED
# Procedure, shortened: as §1
# SPDEF = target: T9, SPDEF (Homo sapiens, UniProt O95238 1-335); conditions: protein: recombinant; tags: N-terminal GST; dsDNA, one strand shown
# T9 sequence: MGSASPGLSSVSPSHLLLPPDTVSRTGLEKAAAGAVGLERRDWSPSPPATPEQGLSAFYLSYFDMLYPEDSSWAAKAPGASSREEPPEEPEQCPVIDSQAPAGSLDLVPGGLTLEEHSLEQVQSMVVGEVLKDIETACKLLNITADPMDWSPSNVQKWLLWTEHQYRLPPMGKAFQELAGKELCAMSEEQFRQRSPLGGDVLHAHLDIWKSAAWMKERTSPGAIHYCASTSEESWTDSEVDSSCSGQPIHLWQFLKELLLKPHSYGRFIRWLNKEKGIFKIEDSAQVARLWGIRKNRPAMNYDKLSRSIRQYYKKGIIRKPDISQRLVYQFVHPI
# Procedure, shortened: as §1
# ETV7 = target: T10, ETV7 (Homo sapiens, UniProt Q9Y603 1-341); conditions: protein: recombinant; tags: N-terminal GST; dsDNA, one strand shown
# T10 sequence: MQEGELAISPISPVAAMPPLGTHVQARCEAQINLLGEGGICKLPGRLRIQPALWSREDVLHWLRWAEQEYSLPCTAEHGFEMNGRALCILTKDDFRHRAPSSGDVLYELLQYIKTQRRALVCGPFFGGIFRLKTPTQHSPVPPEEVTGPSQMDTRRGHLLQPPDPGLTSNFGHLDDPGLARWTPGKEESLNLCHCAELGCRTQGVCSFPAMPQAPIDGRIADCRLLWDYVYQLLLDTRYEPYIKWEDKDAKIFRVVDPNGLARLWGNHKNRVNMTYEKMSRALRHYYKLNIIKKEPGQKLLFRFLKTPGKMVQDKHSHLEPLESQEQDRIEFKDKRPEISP
# Procedure, shortened: as §1
# ELF5 = target: T11, ELF5 (Homo sapiens, UniProt Q9UKW6-2 1-255); conditions: protein: recombinant; tags: N-terminal GST; dsDNA, one strand shown
# T11 sequence: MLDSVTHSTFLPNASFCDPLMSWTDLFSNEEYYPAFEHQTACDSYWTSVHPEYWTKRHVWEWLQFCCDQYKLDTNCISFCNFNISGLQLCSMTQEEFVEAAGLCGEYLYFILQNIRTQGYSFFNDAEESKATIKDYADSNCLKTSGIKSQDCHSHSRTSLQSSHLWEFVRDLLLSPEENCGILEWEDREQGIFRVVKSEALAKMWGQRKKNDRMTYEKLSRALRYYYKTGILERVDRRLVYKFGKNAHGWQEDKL
# Procedure, shortened: as §1
# ETV3 = target: T12, ETV3 (Homo sapiens, UniProt P41162-2 1-143); conditions: protein: recombinant; tags: N-terminal GST; dsDNA, one strand shown
# T12 sequence: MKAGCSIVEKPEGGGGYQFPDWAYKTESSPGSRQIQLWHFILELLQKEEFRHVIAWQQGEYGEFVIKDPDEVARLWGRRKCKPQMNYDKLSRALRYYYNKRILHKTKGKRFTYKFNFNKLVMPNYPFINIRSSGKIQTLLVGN
# Procedure, shortened: as §1
# ETV6 = ETV6 (Homo sapiens, UniProt P41212 1-452); conditions: protein: recombinant; tags: N-terminal GST; dsDNA, one strand shown
# Procedure, shortened: as §1
# ELF4, sequence (Q99607 whole entry): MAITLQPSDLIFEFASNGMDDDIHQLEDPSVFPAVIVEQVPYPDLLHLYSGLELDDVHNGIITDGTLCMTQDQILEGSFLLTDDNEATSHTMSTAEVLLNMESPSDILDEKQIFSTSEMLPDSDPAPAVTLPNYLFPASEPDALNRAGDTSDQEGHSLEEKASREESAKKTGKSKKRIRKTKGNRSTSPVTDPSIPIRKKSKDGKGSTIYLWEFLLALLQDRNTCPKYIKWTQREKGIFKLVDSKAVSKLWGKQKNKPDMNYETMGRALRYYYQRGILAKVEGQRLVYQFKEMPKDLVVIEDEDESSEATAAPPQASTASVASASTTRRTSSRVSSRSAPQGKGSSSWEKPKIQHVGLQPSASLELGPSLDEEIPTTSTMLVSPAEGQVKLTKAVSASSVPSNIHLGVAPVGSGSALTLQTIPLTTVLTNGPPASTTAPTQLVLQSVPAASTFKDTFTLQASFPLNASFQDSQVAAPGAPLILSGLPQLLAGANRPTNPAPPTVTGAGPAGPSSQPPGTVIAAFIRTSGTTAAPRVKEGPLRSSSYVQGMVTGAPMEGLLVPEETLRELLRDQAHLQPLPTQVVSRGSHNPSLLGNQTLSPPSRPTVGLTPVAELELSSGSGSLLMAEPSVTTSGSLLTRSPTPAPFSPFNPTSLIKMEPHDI
# ETV1, sequence (P50549 whole entry): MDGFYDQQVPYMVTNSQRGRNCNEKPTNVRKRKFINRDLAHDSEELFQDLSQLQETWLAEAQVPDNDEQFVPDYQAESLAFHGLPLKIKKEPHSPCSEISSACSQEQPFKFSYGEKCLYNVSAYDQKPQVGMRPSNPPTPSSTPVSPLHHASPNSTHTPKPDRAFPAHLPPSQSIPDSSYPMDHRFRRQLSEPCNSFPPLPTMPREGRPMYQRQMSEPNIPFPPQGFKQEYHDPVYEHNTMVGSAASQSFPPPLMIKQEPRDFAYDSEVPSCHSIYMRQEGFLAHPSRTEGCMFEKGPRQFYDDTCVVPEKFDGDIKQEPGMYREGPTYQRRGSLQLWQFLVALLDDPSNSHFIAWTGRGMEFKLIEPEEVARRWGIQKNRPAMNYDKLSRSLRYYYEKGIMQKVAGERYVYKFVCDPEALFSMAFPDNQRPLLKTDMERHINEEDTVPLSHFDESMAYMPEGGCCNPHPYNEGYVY
# ETV6, sequence (P41212 whole entry): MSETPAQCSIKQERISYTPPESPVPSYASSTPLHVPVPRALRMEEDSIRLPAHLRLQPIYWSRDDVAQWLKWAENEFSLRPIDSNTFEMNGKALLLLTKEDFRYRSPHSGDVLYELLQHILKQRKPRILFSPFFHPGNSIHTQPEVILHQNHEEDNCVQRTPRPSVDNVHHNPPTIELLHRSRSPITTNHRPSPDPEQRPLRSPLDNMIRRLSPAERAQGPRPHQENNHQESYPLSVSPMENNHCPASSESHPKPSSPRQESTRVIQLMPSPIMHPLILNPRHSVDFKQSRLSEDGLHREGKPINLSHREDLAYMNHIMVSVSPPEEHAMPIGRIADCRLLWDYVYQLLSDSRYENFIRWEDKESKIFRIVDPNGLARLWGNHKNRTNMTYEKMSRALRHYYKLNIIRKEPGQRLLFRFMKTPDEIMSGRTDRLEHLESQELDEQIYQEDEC
# CRX, sequence (O43186 whole entry): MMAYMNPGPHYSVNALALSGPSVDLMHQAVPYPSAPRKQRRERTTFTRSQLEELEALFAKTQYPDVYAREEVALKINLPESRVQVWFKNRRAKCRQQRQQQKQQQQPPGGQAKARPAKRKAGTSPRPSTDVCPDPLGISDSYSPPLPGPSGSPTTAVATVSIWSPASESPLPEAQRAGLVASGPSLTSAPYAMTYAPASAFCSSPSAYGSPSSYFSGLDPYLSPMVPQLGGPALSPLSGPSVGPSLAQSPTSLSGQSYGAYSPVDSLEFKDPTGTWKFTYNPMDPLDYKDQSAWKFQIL
# HSF1, sequence (Q00613 whole entry): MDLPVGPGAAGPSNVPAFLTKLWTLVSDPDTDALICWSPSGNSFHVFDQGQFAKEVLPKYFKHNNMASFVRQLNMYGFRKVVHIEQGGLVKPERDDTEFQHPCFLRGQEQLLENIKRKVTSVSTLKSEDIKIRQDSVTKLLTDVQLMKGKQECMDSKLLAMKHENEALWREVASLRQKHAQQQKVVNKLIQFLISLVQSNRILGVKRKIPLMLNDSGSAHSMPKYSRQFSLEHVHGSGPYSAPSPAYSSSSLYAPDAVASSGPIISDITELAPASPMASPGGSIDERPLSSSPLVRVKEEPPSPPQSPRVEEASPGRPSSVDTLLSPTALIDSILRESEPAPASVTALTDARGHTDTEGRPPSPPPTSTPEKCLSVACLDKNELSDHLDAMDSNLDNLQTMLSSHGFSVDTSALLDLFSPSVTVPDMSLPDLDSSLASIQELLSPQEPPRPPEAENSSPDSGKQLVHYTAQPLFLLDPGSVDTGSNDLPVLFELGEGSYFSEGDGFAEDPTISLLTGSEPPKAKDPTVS
# ETV5, sequence (P41161 whole entry): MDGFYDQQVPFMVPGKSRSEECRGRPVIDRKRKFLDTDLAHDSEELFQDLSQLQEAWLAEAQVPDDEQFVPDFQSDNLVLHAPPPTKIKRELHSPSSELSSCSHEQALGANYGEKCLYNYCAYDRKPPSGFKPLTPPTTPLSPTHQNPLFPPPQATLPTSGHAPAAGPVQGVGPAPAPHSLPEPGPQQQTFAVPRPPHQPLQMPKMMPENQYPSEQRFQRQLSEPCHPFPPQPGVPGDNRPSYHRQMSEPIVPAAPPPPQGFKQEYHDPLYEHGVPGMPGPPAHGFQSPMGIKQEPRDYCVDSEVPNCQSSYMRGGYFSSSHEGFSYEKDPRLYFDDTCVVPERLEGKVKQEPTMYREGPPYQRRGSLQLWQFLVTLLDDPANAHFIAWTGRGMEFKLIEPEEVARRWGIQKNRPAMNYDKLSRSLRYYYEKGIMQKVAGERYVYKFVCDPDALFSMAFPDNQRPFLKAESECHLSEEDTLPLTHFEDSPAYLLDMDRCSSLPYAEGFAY
sequence,measurement,setting,value
AGCTTT,binding signal,FEV,"1.08 fold enrichment (6-mer frequency, TF over GST control)"
same,binding signal,ETV5,"1.18 fold enrichment (6-mer frequency, TF over GST control)"
same,binding signal,HSF1,"1.43 fold enrichment (6-mer frequency, TF over GST control)"
same,binding signal,SPIC,"1.03 fold enrichment (6-mer frequency, TF over GST control)"
same,binding signal,ELF4,"1.15 fold enrichment (6-mer frequency, TF over GST control)"
same,binding signal,ELK4,"1.28 fold enrichment (6-mer frequency, TF over GST control)"
same,binding signal,ETV2,"1.23 fold enrichment (6-mer frequency, TF over GST control)"
same,binding signal,ELF3,"1.45 fold enrichment (6-mer frequency, TF over GST control)"
same,binding signal,CRX,"1.81 fold enrichment (6-mer frequency, TF over GST control)"
same,binding signal,ETV1,"1.1 fold enrichment (6-mer frequency, TF over GST control)"
same,binding signal,ERF,"1.15 fold enrichment (6-mer frequency, TF over GST control)"
same,binding signal,ETV3L,"1.2 fold enrichment (6-mer frequency, TF over GST control)"
same,binding signal,ETS2,"1.19 fold enrichment (6-mer frequency, TF over GST control)"
same,binding signal,SPDEF,"1.12 fold enrichment (6-mer frequency, TF over GST control)"
same,binding signal,ETV7,"1.25 fold enrichment (6-mer frequency, TF over GST control)"
same,binding signal,ELF5,"1.04 fold enrichment (6-mer frequency, TF over GST control)"
same,binding signal,ETV3,"1.07 fold enrichment (6-mer frequency, TF over GST control)"
same,binding signal,ETV6,"1.19 fold enrichment (6-mer frequency, TF over GST control)"
